Measurements: PubChem BioAssay (Tox21)
Results filed as inconclusive are left out. A call without a number means that no potency is given here. Active and inactive are the calls of the source. Calls come from the whole dose curve; as a rule, active = well fitted cell-killing curve with a large enough effect in the repeat runs; inconclusive = weak or mixed curves, or effect the other way; inactive = no such curve, though single readings can be large or run the other way.

Assay: qHTS assay to identify small molecule antagonists of the glucocorticoid receptor (GR) signaling pathway - cell viability counter screen (AID 720693); note: nearly all actives have a fitted effect of over 55% in size
Settings: GR-bla HeLa viability, CellTiter-Glo luminescence, 18 h, with 5 nM dexamethasone present; series mostly up to 58.5 µM; viability change, negative = cytotoxic: at the top concentration
Source text: National Center for Advancing Translational Sciences [NCATS]
NIH Chemical Genomics Center [NCGC]
U.S. Environmental Protection Agency [EPA]
National Institutes of Environmental Health Sciences [NIEHS]
National Toxicology Program [NTP]
U.S. Food and Drug Administration [FDA]
The Glucocorticoid receptor (GR) is one of the members of the nuclear receptor family of ligand-dependent transcription factors. GR plays a critical role in carbohydrate, protein and lipid metabolisms and programmed cell death. CellSensor GR-bla HeLa cell line (Invitrogen) contains a beta-lactamase reporter gene under the control of the glucocorticoid response element stably integrated into HeLa cells, a cervical cancer cell line that expresses glucocorticoid receptor. The activation of the reporter gene under culture conditions can be detected by fluorescence intensity. This cell line has been used to screen the Tox21 10K compound library and to identify the compounds that inhibit the GR signaling. The cytotoxicity of the Tox21 compound library against the GR-bla HeLa cell line was tested in parallel by measuring the cell viability using CellTiter-Glo assay in the same wells.
Tox21 Assay Protocol Summary:
The GR-bla HeLa cells were dispensed at 1500 cells/5 ul/well in 1536-well black wall/clear bottom plates using a Multidrop Combi (ThermoFisher Scientific, Waltham, MA) dispenser. After the assay plates were incubated at a 37 C/5% CO2 incubator for 4 hours, 23 nL of compounds dissolved in DMSO, positive controls or DMSO only was transferred to the assay plate by a pintool station (Kalypsys, San Diego, CA), followed by addition of 1 uL of dexamethasone (5 nM, final concentration in the well). The plates were incubated at 37 C for 18 hours. After 1 uL of LiveBLAzerTM B/G FRET substrate was added using a Flying Reagent Dispenser (Aurora Discovery, San Diego, CA), the plates were incubated at room temperature (RT) for 2 hours, and fluorescence intensity was measured by an Envision plate reader (PerkinElmer, Shelton, CT). After measurement of bla assay, 3 ul CellTiter-Glo (Promega, Madison, WI) was added to measure the cytotoxicity and the plates were then incubated at RT for 30 min. The luminescence was measured using a ViewLux (Perkin Elmer) plate reader.
In the case of `O=S(=O)(O)OOS(=O)(=O)O`, the Potency is reported as “inactive”. With `C[C@H]1C(=O)O[C@@H]2CCN3CC=C(COC(=O)[C@](C)(O)[C@]1(C)O)[C@H]23` the Potency was “inactive”. For `COC(C)(C)CCCC(C)C/C=C/C(C)=C/C(=O)OC(C)C` (stereo not given), the Potency was “inactive”. In the case of `Cl/C=C/Cl`, the Potency is reported as “inactive”. In the case of `O=[N+]([O-])c1cc([As](=O)(O)O)ccc1O`, the Potency is reported as “inactive”. In the case of `Nc1nc(N)nc(NC2CC2)n1`, the Potency is reported as “inactive”. For `CCOP(=S)(OCC)Oc1ccc([N+](=O)[O-])cc1`, the Potency was “inactive”. For `N#CN=C(N)N`, the Potency was “inactive”. In the case of `Cl[C@H]1OCCO[C@@H]1Cl`, the Potency is reported as “inactive”. With `COP(=S)(OC)Oc1ccc(SC)c(C)c1` the Potency was “inactive”. In the case of `O=C(O)c1cc(Oc2ccc(C(F)(F)F)cc2Cl)ccc1[N+](=O)[O-]`, the Potency is reported as “inactive”. In the case of `CN1C(=O)CCS(=O)(=O)C1c1ccc(Cl)cc1` (stereo not given), the Potency is reported as “inactive”. In the case of `OC[C@@H](O)[C@H]1O[C@@H]2O[C@H](C(Cl)(Cl)Cl)O[C@@H]2[C@H]1O`, the Potency is reported as “inactive”. In the case of `Nc1ncc([N+](=O)[O-])s1`, the Potency is reported as “inactive”. In the case of `CN(C)C(=O)Cl`, the Potency is reported as “inactive”. With `COc1nc(NC(C)C)nc(NC(C)C)n1` the Potency was “inactive”. For `OCCCCO`, the Potency was “inactive”. In the case of `Cc1cccc(N)c1`, the Potency is reported as “inactive”. With `O=[N+]([O-])c1ccc(Cl)cc1` the Potency was “inactive”. In the case of `COP(=S)(OC)SCN1C(=O)c2ccccc2C1=O`, the Potency is reported as “inactive”. With `Nc1cc(Cl)cc(Cl)c1` the Potency was “inactive”. For `O=C/C=C/c1ccccc1`, the Potency was “inactive”. For `Nc1ccc(N)cc1`, the Potency was “inactive”. In the case of `Cc1ccccc1N`, the Potency is reported as “inactive”. For `OCC(O)CCl` (stereo not given), the Potency was “inactive”. For `O=C(O)COc1ccccc1`, the Potency was “inactive”. In the case of `Cc1ccc(N)cc1`, the Potency is reported as “inactive”. In the case of `Cc1ccc(O)c(C)c1`, the Potency is reported as “inactive”. With `CNC(=O)O/N=C(\SC)C(=O)N(C)C` the Potency was “inactive”. In the case of `O=C(O)C1C(C(=O)O)C2(Cl)C(Cl)=C(Cl)C1(Cl)C2(Cl)Cl` (stereo not given), the Potency is reported as “inactive”. With `CCSC(=O)N1CCCCCC1` the Potency was “inactive”. For `CC(=O)/C=C/c1ccccc1`, the Potency was “inactive”. For `O=C(O)C(Br)Br`, the Potency was “inactive”. In the case of `Cc1cc(Cl)ccc1OC(C)C(=O)O` (stereo not given), the Potency is reported as “inactive”. In the case of `CNc1cnn(-c2cccc(C(F)(F)F)c2)c(=O)c1Cl`, the Potency is reported as “inactive”. With `C=CC(=O)OCCCCCC(C)C` the Potency was “inactive”. With `COC(=O)Nc1cccc(OC(=O)Nc2cccc(C)c2)c1` the “viability change, negative = cytotoxic” value was -2.84% (inactive). For `CN(C)CCC#N`, the Potency was “inactive”. For `CSc1nnc(C(C)(C)C)c(=O)n1N`, the Potency was “inactive”. In the case of `Cc1ccc(N=C=O)cc1N=C=O`, the Potency is reported as “inactive”.
